Consider eight molecules from PubChem BioAssay (EPA / NIEHS).

Results filed as inconclusive are left out. Activity calls are given as the source filed them. How the source made its calls, unless noted: active means hit-call score of the fitted dose curve at least 0.9, where 1 is the maximum; inactive means score below 0.9.

The target of assay [1] is Myc proto-oncogene protein (Homo sapiens) (UniProt P01106). The experiment in a line: ATG_Myc_CIS: Attagene CIS-FACTORIAL HepG2 Assay for human Myelocytomatosis (Myc) Proto-Oncogene Transcription Factor (AID 2282990). Particulars: HepG2, Attagene cis-reporter transcription factor activity; actives raise or lower the signal. In a few lines: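 HepG2 cells transiently transfected with multiple cis-promoter-driven reporter transcription units, so endogenous TF activity is read. After 24 h compound exposure, reporter mRNA was quantified by RT-PCR, 6-FAM labelling, HpaI digestion and capillary electrophoresis; bidirectional fit versus DMSO.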

Assay [2] can be described thus: ATG_NF_kB_CIS: Attagene CIS-FACTORIAL HepG2 Assay for human Nuclear Factor Kappa B (NF-kB) (AID 2282991). Particulars: HepG2 Attagene cis-factorial NF-kB reporter mRNA; actives raise or lower the signal. In a few lines: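 Fluorescence of labelled RT-PCR products separated by capillary electrophoresis gives reporter mRNA levels from transfected HepG2 cells exposed 24 h; values are fitted in both directions relative to DMSO.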

Assay [3] can be described thus: ATG_NRF2_ARE_CIS: Attagene CIS-FACTORIAL HepG2 Assay for human Nuclear Factor Erythroid 2 Related Factor 2 (NFR2) response to Antioxidant Response Elements (ARE) (AID 2282992). Particulars: HepG2 Attagene ARE/NRF2 reporter, transcription factor activity; actives raise or lower the signal. An outline of the steps:
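HepG2 cells transiently transfected with multiplexed cis-element reporter constructs, 24 h after chemical dosing; reporter mRNA quantified by RT-PCR, fluorescent primer extension, HpaI digestion and capillary electrophoresis. Bidirectional fit relative to DMSO.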

Assay [4] can be described thus: ATG_Oct_MLP_CIS: Attagene CIS-FACTORIAL HepG2 Assay for human Octamer-Binding Transcription Factor (Oct) (AID 2282993). Particulars: HepG2 Attagene cis-factorial Oct reporter, mRNA; actives raise or lower the signal. In a few lines: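 Readout is reporter transcript level from RT-PCR with fluorescent primer extension and capillary electrophoresis, fitted in both directions against DMSO. Transfected HepG2 reporter units report endogenous factor activity after 24 h dosing.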

In assay [5] the target is Cellular tumor antigen p53 (Homo sapiens) (UniProt P04637). The experiment in a line: ATG_p53_CIS: Attagene CIS-FACTORIAL HepG2 Assay for human p53 Transcription Factor (AID 2282994). Particulars: HepG2 p53 cis-element reporter, Attagene mRNA; actives raise or lower the signal. In a few lines: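 HepG2 cells transiently transfected with cis-regulated multiple reporter transcription units, dosed 24 h. Reporter mRNA measured by RT-PCR, 6-FAM primer extension, HpaI digestion and capillary electrophoresis; bidirectional fit relative to DMSO.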

The target in assay [6] is human Retinoic Acid Receptor beta (RARb), RARB (gene 5915) (UniProt P10826). Kind of assay: ATG_RARb_TRANS: Attagene TRANS-FACTORIAL HepG2 Assay for human Retinoic Acid Receptor beta (AID 2283004; active means hit-call score of the fitted dose curve at least 0.9, where 1 is the maximum). In a few lines: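 HepG2 cells transiently transfected with multiplexed GAL4-UAS reporter units expressing chimeric NR–Gal4 fusions; 24 h compound exposure. Reporter mRNA quantified by RT-PCR, 6-FAM labelling, HpaI digestion and capillary electrophoresis; gain-of-signal fitted against DMSO baseline.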

Assay [7] concerns the target Retinoic acid receptor alpha (Homo sapiens) (UniProt P10276). The experiment in a line: ATG_RARa_TRANS: Attagene TRANS-FACTORIAL HepG2 Assay for human Retinoic Acid Receptor alpha (RARa) (AID 2283005; active means hit-call score of the fitted dose curve at least 0.9, where 1 is the maximum). An outline of the steps: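 HepG2 cells transiently transfected with multiple reporter units expressing chimeric RARα-GAL4 fusion, with GAL4-UAS-driven reporters. After 24 h compound exposure, reporter mRNA induction quantified by RT-PCR and capillary electrophoresis with fluorescent labeling; gain-of-signal fitted relative to DMSO control.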

In assay [8] the target is Nuclear receptor subfamily 1 group I member 2 (Homo sapiens) (UniProt O75469). Kind of assay: ATG_PXR_TRANS: Attagene TRANS-FACTORIAL HepG2 Assay for human Pregnane X Receptor (PXR) (AID 2283008; active means hit-call score of the fitted dose curve at least 0.9, where 1 is the maximum). In a few lines:
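HepG2 cells transiently transfected with GAL4-UAS reporter units and PXR-Gal4 chimera, exposed 24 h. Reporter mRNA quantified by RT-PCR, fluorescent labelling, HpaI digestion and capillary electrophoresis; gain of signal vs DMSO.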

For assay [9], the target named is human Retinoic Acid Receptor gamma (RARg), RARG (gene 5916) (UniProt P13631). The experiment in a line: ATG_RARg_TRANS: Attagene TRANS-FACTORIAL HepG2 Assay for human Retinoic Acid Receptor gamma (RARg) (AID 2283009; active means hit-call score of the fitted dose curve at least 0.9, where 1 is the maximum). In a few lines: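 HepG2 cells transiently transfected with multiplexed reporter units expressing chimeric RARg-GAL4 and GAL4-UAS-driven reporters; 24 h compound exposure. Reporter mRNA quantified by RT-PCR with fluorescent labelling and capillary electrophoresis; gain-of-signal fitted relative to DMSO baseline.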

For assay [10], the target named is human RAR-related Orphan Receptor beta (RORb), RORB (gene 6096) (UniProt Q92753). The experiment in a line: ATG_RORb_TRANS: Attagene TRANS-FACTORIAL HepG2 Assay for human RAR-related Orphan Receptor beta (RORb) (AID 2283010; active means hit-call score of the fitted dose curve at least 0.9, where 1 is the maximum). An outline of the steps:
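HepG2 cells were transiently transfected with multiplexed GAL4-UAS reporter units expressing chimeric nuclear receptor–GAL4 proteins, then dosed for 24 h. Reporter mRNA was quantified by RT-PCR with fluorescent labelling and capillary electrophoresis; gain of signal was fitted relative to DMSO.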

The nature of assay [11]: BSK_3C_TissueFactor: BioMAP Diversity Plus: 3C Assay for Tissue Factor Biomarker Activity (AID 2282997). Particulars: BioMAP 3C HUVEC, tissue factor biomarker readout; actives raise or lower the signal. An outline of the steps: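 Primary human umbilical vein endothelial cells in the 3C system were exposed to test chemical for 24 h, then Tissue Factor measured by ELISA. Activity was fitted bidirectionally against DMSO as negative control and baseline.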

Assay [12] is described as follows: BSK_3C_uPAR: BioMAP Diversity Plus: 3C Assay for Urokinase-type plasminogen activator receptor (uPAR) Biomarker Activity (AID 2282998). Particulars: BioMAP 3C HUVEC, uPAR biomarker ELISA; actives raise or lower the signal. An outline of the steps:
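Cell-surface uPAR on HUVEC (3C system) read by ELISA at 24 h post-treatment, with DMSO as baseline and fitting in both directions. Parallel cultures stained with SRB to flag overt cytotoxicity.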

The nature of assay [13]: BSK_3C_VCAM1: BioMAP Diversity Plus: 3C Assay for Vascular cell adhesion molecule 1 (VCAM1) Biomarker Activity (AID 2282999). Particulars: BioMAP 3C HUVEC, VCAM1 ELISA, cytokine-stimulated; actives raise or lower the signal. In a few lines:
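Human umbilical vein endothelial cells were dosed with compound for 24 h, after which cell-surface VCAM-1 was quantified by ELISA. Bidirectional curve fitting used DMSO as negative control and activity baseline.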

A short description of assay [14]: BSK_4H_Eotaxin3: BioMAP Diversity Plus: 4H Assay for Eotaxin 3 Biomarker Activity (AID 2283000).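 Further: CCL26 protein level quantified by ELISA in parallel with SRB cytotoxicity check.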 Particulars: primary human endothelial cells (HUVEC); actives raise or lower the signal. An outline of the steps: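 HUVEC, 24 h post-dose, ELISA for Eotaxin-3/CCL26. Gain or loss of signal fitted bidirectionally vs DMSO baseline.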
Read-out in assay [15]: Intercellular Adhesion Molecule 1 (ICAM1), ICAM1 (gene 3383)
The experiment in a line: BSK_3C_ICAM1: BioMAP Diversity Plus: 3C Assay for Intercellular Adhesion Molecule 1 (ICAM1) Biomarker Activity (AID 2283003). Particulars: primary human endothelial cells (HUVEC); actives raise or lower the signal. An outline of the steps: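 Primary human umbilical vein endothelial cells in the BioMAP 3C system were exposed to chemicals for 24 h, then ICAM-1 was quantified by ELISA. Activity was fitted bidirectionally against the DMSO negative control baseline.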

A short description of assay [16]: BSK_3C_Proliferation: Cell Proliferation Assessment in the BioMAP Diversity Plus: 3C Assay (AID 2283006). Particulars: primary human endothelial cells (HUVEC). An outline of the steps: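 Human umbilical vein endothelial cells were grown sub-confluent and exposed to chemical for 48 h, then fixed with 10% TCA and stained with 0.1% sulforhodamine B; absorbance at 560 nm gave relative cell number, fitted bidirectionally against DMSO baseline.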

For assay [17], the target named is Peroxisome proliferator-activated receptor gamma (Homo sapiens) (UniProt P37231). Kind of assay: ATG_PPARg_TRANS: Attagene TRANS-FACTORIAL HepG2 Assay for human Peroxisome Proliferator-activated Receptor-gamma (PPARg) (AID 2283007; active means hit-call score of the fitted dose curve at least 0.9, where 1 is the maximum). In a few lines:
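Twenty-four hours after chemical dosing of transiently transfected HepG2 cells, isolated RNA was converted to cDNA, reporter sequences amplified and 6-FAM-labelled, then HpaI-digested and analysed by capillary electrophoresis. Signal increase against DMSO was fitted.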

For assay [18], the target named is human Peroxisome Proliferator-activated Receptor delta (PPARd), PPARD (gene 5467) (UniProt Q03181). The experiment in a line: ATG_PPARd_TRANS: Attagene TRANS-FACTORIAL HepG2 Assay for human Peroxisome Proliferator-activated Receptor delta (PPARd) (AID 2283002; active means hit-call score of the fitted dose curve at least 0.9, where 1 is the maximum). In a few lines: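 HepG2 cells transiently transfected with multiplexed GAL4-UAS reporter units and exogenous chimeric NR-Gal4 proteins; 24 h compound exposure. Reporter mRNA measured by RT-PCR, 6-FAM labelling, HpaI digestion and capillary electrophoresis; gain of signal versus DMSO.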

For assay [19], the target named is human Peroxisome Proliferator-activated Receptor alpha (PPARa), PPARA (gene 5465) (UniProt Q07869). The experiment in a line: ATG_PPARa_TRANS: Attagene TRANS-FACTORIAL HepG2 Assay for human Peroxisome Proliferator-activated Receptor alpha (PPARa) (AID 2283001; active means hit-call score of the fitted dose curve at least 0.9, where 1 is the maximum). An outline of the steps:
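HepG2 cells transiently transfected with multiplexed GAL4-UAS reporter units and chimeric NR-Gal4 constructs were dosed for 24 h. Reporter mRNA was measured by RT-PCR with fluorescent labelling and capillary electrophoresis; gain of signal fitted against DMSO.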

Sequence of human Retinoic Acid Receptor gamma (RARg), RARG (gene 5916) (P13631 whole entry, looked up, the tested form may be a part): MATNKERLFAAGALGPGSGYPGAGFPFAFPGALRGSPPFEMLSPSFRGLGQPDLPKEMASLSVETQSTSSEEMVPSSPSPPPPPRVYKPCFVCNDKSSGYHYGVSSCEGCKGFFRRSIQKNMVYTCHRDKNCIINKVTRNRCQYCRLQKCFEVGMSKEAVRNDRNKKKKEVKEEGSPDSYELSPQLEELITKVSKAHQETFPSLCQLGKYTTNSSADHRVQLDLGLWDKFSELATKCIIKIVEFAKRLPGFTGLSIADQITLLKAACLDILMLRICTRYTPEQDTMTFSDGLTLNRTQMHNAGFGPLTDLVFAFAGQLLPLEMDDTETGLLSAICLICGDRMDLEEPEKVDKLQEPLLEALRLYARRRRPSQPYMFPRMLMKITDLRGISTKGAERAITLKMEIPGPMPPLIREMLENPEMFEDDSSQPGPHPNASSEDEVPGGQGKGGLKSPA
Sequence of Retinoic acid receptor alpha (Homo sapiens) (P10276 whole entry, looked up, the tested form may be a part): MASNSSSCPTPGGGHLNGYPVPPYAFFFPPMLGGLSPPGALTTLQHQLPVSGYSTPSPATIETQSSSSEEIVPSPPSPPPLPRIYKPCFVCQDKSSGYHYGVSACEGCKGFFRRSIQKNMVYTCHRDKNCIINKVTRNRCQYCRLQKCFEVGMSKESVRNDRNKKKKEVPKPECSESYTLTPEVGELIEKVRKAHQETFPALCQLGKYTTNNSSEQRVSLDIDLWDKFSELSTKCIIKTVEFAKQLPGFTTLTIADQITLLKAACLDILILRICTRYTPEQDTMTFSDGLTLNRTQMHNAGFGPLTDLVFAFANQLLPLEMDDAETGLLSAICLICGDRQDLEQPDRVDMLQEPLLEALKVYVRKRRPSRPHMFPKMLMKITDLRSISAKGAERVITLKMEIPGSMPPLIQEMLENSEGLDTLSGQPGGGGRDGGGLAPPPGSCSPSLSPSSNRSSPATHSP
Sequence of human Peroxisome Proliferator-activated Receptor delta (PPARd), PPARD (gene 5467) (Q03181 whole entry, looked up, the tested form may be a part): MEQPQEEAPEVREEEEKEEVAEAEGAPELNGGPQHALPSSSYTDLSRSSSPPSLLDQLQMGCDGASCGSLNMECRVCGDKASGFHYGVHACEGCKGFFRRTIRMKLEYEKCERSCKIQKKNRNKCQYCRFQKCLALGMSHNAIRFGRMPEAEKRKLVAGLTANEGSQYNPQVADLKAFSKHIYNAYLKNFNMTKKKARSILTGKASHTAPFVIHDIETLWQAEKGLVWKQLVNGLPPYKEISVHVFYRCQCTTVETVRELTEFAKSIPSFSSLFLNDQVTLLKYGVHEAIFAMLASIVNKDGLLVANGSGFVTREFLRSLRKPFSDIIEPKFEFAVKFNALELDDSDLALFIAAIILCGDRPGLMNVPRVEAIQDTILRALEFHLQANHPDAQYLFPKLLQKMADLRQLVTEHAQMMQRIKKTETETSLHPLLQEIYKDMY
Sequence of human RAR-related Orphan Receptor beta (RORb), RORB (gene 6096) (Q92753 whole entry, looked up, the tested form may be a part): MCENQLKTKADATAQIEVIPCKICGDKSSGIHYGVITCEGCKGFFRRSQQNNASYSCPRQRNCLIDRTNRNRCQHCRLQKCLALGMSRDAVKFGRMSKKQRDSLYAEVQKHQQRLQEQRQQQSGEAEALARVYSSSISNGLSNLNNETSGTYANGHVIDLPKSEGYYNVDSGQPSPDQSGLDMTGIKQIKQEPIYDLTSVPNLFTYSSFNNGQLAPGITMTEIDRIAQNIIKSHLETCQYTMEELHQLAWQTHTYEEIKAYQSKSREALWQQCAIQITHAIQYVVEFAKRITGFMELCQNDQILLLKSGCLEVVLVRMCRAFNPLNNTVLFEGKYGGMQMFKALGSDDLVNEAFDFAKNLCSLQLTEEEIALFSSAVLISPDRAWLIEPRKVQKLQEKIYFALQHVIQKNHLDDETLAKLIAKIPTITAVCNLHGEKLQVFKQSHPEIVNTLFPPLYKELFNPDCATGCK
Sequence of Nuclear receptor subfamily 1 group I member 2 (Homo sapiens) (O75469 whole entry, looked up, the tested form may be a part): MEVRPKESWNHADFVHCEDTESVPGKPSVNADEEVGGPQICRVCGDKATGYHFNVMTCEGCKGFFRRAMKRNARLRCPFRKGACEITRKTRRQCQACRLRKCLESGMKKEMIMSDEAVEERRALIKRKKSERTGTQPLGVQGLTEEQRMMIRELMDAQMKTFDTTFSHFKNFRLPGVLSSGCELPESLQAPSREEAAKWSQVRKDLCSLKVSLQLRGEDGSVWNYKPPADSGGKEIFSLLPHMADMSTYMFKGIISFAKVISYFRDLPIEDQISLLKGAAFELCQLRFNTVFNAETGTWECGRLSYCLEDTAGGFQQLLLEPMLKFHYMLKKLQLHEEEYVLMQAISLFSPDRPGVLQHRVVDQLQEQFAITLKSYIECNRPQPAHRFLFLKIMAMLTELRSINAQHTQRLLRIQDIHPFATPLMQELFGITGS
Sequence of human Retinoic Acid Receptor beta (RARb), RARB (gene 5915) (P10826 whole entry, looked up, the tested form may be a part): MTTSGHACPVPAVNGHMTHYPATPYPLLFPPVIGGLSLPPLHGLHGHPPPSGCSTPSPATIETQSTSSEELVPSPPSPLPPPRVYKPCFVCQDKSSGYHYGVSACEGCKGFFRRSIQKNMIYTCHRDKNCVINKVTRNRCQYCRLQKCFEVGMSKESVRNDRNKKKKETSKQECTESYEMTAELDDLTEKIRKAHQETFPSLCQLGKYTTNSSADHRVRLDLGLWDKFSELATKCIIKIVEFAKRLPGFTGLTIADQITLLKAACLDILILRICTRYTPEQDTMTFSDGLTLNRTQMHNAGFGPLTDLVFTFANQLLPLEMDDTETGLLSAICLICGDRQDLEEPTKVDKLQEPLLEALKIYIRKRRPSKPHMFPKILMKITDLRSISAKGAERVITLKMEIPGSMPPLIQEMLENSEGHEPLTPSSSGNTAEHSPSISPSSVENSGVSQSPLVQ
Sequence of Cellular tumor antigen p53 (Homo sapiens) (P04637 whole entry, looked up): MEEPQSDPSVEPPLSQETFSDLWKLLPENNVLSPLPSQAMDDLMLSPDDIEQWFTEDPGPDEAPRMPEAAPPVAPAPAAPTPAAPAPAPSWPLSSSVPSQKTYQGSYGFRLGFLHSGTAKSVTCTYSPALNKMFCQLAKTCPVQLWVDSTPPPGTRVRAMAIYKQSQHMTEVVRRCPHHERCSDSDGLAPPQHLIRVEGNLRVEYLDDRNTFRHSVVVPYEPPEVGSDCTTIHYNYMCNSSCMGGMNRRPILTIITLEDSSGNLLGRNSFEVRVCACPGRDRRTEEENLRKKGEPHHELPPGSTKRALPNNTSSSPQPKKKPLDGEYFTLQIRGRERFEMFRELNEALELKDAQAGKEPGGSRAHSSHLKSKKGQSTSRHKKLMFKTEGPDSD
Sequence of Myc proto-oncogene protein (Homo sapiens) (P01106 whole entry, looked up): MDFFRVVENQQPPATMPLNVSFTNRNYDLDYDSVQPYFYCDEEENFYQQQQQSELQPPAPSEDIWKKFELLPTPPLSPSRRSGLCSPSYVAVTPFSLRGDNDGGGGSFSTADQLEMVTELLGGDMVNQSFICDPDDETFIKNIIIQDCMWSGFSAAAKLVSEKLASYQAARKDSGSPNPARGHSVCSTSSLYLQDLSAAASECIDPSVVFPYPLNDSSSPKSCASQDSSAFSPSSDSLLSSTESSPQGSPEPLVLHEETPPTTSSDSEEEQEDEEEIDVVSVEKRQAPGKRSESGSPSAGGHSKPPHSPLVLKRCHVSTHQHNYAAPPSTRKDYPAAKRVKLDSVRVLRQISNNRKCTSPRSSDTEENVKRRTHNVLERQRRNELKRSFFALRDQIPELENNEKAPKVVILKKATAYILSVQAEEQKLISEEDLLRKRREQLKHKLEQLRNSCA
Sequence of Peroxisome proliferator-activated receptor gamma (Homo sapiens) (P37231 whole entry, looked up): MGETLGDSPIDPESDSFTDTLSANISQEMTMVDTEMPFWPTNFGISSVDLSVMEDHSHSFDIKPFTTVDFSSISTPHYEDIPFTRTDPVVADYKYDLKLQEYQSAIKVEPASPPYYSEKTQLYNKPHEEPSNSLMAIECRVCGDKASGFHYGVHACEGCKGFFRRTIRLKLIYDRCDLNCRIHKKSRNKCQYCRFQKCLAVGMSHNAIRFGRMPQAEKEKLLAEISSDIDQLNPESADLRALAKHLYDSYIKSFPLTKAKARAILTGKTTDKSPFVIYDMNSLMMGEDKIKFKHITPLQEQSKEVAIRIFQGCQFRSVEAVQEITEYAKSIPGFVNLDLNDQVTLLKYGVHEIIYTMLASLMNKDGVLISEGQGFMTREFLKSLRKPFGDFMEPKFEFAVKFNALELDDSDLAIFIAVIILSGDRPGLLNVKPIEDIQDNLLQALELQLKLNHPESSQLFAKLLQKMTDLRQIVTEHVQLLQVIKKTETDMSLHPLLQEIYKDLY
Sequence of human Peroxisome Proliferator-activated Receptor alpha (PPARa), PPARA (gene 5465) (Q07869 whole entry, looked up, the tested form may be a part): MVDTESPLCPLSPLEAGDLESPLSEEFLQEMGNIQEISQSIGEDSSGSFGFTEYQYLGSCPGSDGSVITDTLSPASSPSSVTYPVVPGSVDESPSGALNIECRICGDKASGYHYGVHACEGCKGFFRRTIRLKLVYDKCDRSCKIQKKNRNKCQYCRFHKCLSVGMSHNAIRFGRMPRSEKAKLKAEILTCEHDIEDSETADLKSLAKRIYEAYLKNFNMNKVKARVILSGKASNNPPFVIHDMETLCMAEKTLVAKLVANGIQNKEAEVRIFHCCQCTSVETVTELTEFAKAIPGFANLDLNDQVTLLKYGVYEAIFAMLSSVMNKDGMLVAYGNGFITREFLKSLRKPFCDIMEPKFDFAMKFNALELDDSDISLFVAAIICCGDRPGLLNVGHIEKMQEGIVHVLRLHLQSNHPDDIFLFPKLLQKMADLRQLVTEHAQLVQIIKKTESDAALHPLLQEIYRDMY

Turning to `CCC(=O)O[C@@H]1C[C@H]2CC[C@]1(C)C2(C)C`, the molecule was called inactive in assay [1], in assay [2], in assay [3], in assay [4], in assay [5] and in assay [6]. In addition, the call in [7], in assay [8], in [9] and in assay [10] was inactive.
Take `CS(=O)(=O)c1ccc(C2=C(c3ccccc3)C(=O)OC2)cc1`: the call in assay [1], in [2], in assay [3], in assay [5], in [11] and in [12] was inactive. Moreover, the result in assay [13], in assay [14], in [15], in [6], in assay [16] and in assay [17] was inactive.
On to `CC1=CC[C@@]23C[C@@H]1C(C)(C)[C@@H]2CC[C@H]3C`, for which the call in [1], in [2], in assay [4], in assay [5], in assay [17] and in assay [8] was inactive. The outcome in [10] was inactive. Besides, in [3], the AC50 was 100 µM (active).
Regarding `C=Cc1ccc(C(C)(C)C)cc1`, the molecule was classed as inactive in assay [1], in [2], in assay [3], in [4], in assay [18] and in [8].
Regarding `C[C@H]1O[C@@H](O[C@H]2[C@@H](O)C[C@H](O[C@H]3[C@@H](O)C[C@H](O[C@H]4CC[C@@]5(C)[C@H](CC[C@@H]6[C@@H]5C[C@@H](O)[C@]5(C)[C@@H](C7=CC(=O)OC7)CC[C@]65O)C4)O[C@@H]3C)O[C@@H]2C)C[C@H](O)[C@@H]1O`, the result in assay [1], in assay [19], in assay [18], in [7], in assay [17] and in assay [8] was inactive. The call in assay [9] was inactive. The AC50 in assay [2] was 0.348 µM (active); in assay [3] it was 0.613 µM (active); in assay [4], 0.133 µM (active).
Consider `OC[C@H]1O[C@@H]2O[C@H]3[C@H](O)[C@@H](O)[C@@H](O[C@H]4[C@H](O)[C@@H](O)[C@@H](O[C@H]5[C@H](O)[C@@H](O)[C@@H](O[C@H]6[C@H](O)[C@@H](O)[C@@H](O[C@H]7[C@H](O)[C@@H](O)[C@@H](O[C@H]8[C@H](O)[C@@H](O)[C@@H](O[C@H]9[C@H](O)[C@@H](O)[C@@H](O[C@H]1[C@H](O)[C@H]2O)O[C@@H]9CO)O[C@@H]8CO)O[C@@H]7CO)O[C@@H]6CO)O[C@@H]5CO)O[C@@H]4CO)O[C@@H]3CO`, for which the molecule was classed as inactive in assay [1], in [2], in [3], in assay [17] and in [10].
As for `CCN(CC)C(=O)N(CC)CC`, the molecule was classed as inactive in assay [1], in [2], in assay [3], in assay [4], in assay [5] and in [11]. The outcome in assay [12], in assay [13], in assay [14], in assay [18], in assay [15] and in assay [6] was inactive. The molecule was called inactive in assay [7], in assay [16], in [8] and in assay [9].
In the case of `CN(C)C(=O)Nc1ccc(Oc2ccc(Cl)cc2)cc1`, the call in assay [1], in assay [2], in assay [4], in assay [5], in [11] and in assay [13] was inactive. In addition, the result in [14], in assay [19], in assay [15] and in [16] was inactive. In addition, the AC50 was 61.4 µM (active) in assay [3], 2.32 µM (active) in [12], 17.4 µM (active) in [17] and 26.6 µM (active) in assay [8].
